# Experimental data taken from PubChem BioAssay AID1508622 (National Center for Advancing Translational Sciences (NCATS), 2021).
# A number with no mark means an inactive call. The source made the active and inactive calls. Calls come from the whole dose curve; as a rule, active = well fitted activation curve with a large enough effect; inconclusive = small, poorly fitted or top-dose-only effect; inactive = no such curve, though single readings can be large or run the other way.
# Test: Confirmatory qHTS for Identification of Small Molecule Activators of Huntingtin-Antisense Promoter Activity
# Settings: HEK293 HTT-AS promoter firefly luciferase reporter, 24 h; series mostly up to 57.5 µM; activity change, positive = activation: at the top concentration
# Procedure, shortened: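 Activity normalized between vehicle control (0%) and zero RLU (-100%) from firefly luminescence (Dual-Glo). Compounds, up to 57.5 uM final, incubated 24 h at 37C on HEK293 reporter cells plated 24 h earlier.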
# Potency is the fitted concentration of half-maximal effect.
SMILES,"activity change, positive = activation [%]",Potency
CCCCCNS(=O)(=O)c1ccc(N2CCCCS2(=O)=O)cc1,-92.2,
CCOc1ccc(CNC(=O)C2CCN(c3nnc(-n4c(C)ccc4C)s3)CC2)cc1,-69.4,
CCCc1cc(N2CCN(c3ccccc3)CC2)n2cnnc2n1,-84.6,
O=C(CSc1nc(-c2ccc(F)cc2)[nH]c1-c1ccc(F)cc1)Nc1ccc2c(c1)OCCO2,-52.4,
COc1ccccc1CNC(=O)c1oc2ccc(S(=O)(=O)N3CCCCC3)cc2c1C,-6.01,
CCc1ccc(-n2nc(C)c3c(C(=O)Nc4cccc(C(F)(F)F)c4)cc(C)nc32)cc1,-31,
Cc1ccc(C(=O)Nc2nnc(SCc3cc(=O)c4c(C)ccc(C)c4[nH]3)s2)cc1,-35.2,
Cc1cccc(-c2nc(CSCC(=O)N3CCN(c4ccccc4)CC3)c(C)o2)c1,-40.1,
Cn1c(Oc2ccc(F)cc2)nc2c1c(=O)n(Cc1ccccc1Cl)c(=O)n2C,-49.8,
O=C(Cn1cc(S(=O)(=O)Cc2ccccc2Cl)c2ccccc21)Nc1cccc(C(F)(F)F)c1,-23.9,
COc1ccc(NS(=O)(=O)c2ccc3c(c2)CC(C)N3C(=O)C2CCC2)cc1OC (centres undefined),-94.3,
CCCCC(=O)Nc1cccc(-c2nc3ccccc3s2)c1,,3010 nM (active)
O=C(Nc1ccc(F)cc1)C1CCN(S(=O)(=O)c2ccc3c(c2)CCCN3C(=O)C2CCC2)CC1,-39.7,
CSc1ncc(Cl)c(C(=O)Nc2ccc(S(=O)(=O)N3CCC(C)CC3)cc2)n1,-31.6,
CCN(Cc1ccccc1)S(=O)(=O)c1ccc(N2CCCCS2(=O)=O)cc1,-36.8,
COc1cccc(C(=O)Nc2ccc(S(=O)(=O)N(Cc3ccccc3)c3ccccc3)cc2)c1,-26.8,
Cc1ccc(Cn2cc(/C=C(/C#N)C(=O)Nc3cccc(Cl)c3)c3ccccc32)cc1,-48.6,
COc1ccc(S(=O)(=O)NCCc2cc3ccc(C)c(C)c3[nH]c2=O)cc1,-25.6,
Cc1ccc(S(=O)(=O)N(CC(=O)NCCc2ccc(Cl)cc2)c2ccccc2C)cc1,-36.2,
Cc1cccc(N2CCN(C(=O)c3ccc4c(c3)CCN4S(=O)(=O)c3ccccc3)CC2)c1C,-64.4,

SMILES,"activity change, positive = activation [%]",Potency
COc1cccc(C(=O)NCCSc2c(-c3ccc(F)cc3)[nH]c3ccccc23)c1OC,-35.9,
Cc1cccc(CN2C(=O)N(c3ccc(C(C)C)cc3)S(=O)(=O)c3ccccc32)c1,-26.1,
Cc1ccc(C)c(N2CCN(CCCNC(=O)c3cnn(-c4ccccc4Cl)c3C3CCN(C(=O)OC(C)(C)C)CC3)CC2)c1,-36.6,
O=C(Nc1ccc(Br)cc1)c1ccc(F)c(S(=O)(=O)NC2CCCCCC2)c1,-76.2,
CCOc1ccccc1NC(=O)c1ccc(F)c(S(=O)(=O)N2CCN(c3ccc(F)cc3)CC2)c1,-32.4,
O=C(NCC(c1ccccc1)c1ccccc1)c1nn(-c2ccccc2F)nc1CO,-65.2,
Cc1c(NS(C)(=O)=O)cccc1-c1nc2ccccc2s1,-34.9,
FC(F)(F)c1cccc(N2CCN(c3nc4ccccc4n4cnnc34)CC2)c1,-34.2,
Cc1c(Cl)cccc1-n1ncc(C(=O)Nc2ccc(F)cc2F)c1C1CCN(C(=O)OC(C)(C)C)CC1,-27.8,
COc1ccccc1C(=O)N1c2ccccc2C(C)(c2ccc(Cl)cc2)CC1(C)C (centres undefined),-40.4,
CCN(Cc1ccccc1)C(=O)c1cc(-c2ccccc2)n[nH]1,,953 nM (active)
COc1ccc(C(=O)Oc2c(Sc3ccccc3)c(C)nn2-c2ccccc2)c(OC)c1,-31.5,
COC(=O)c1c(C)oc2ccc(N(C(=O)c3ccncc3)S(=O)(=O)c3ccc(Br)cc3)cc12,-95,
CCOC(=O)C1CCN(C(=O)Cn2c(-c3cccs3)cc3cc(Cl)ccc32)CC1,-14,
COc1ccccc1N1CCN(C(=O)C2CCCN(S(=O)(=O)c3ccc4c(c3)oc(=O)n4C)C2)CC1 (centres undefined),-45.3,
Fc1ccc(N2CCN(c3ncnc4c3nc3n4CCCCC3)CC2)cc1,-61.6,
COc1cccc(OCc2nc3ccccc3n2CCOc2ccccc2)c1,-49.6,
CCOc1ccc(NC(=O)c2c(Nc3ccccc3C)sc(C(=O)c3ccc(Cl)cc3)c2N)cc1,-30.3,
CCc1ccccc1-n1nnc(-c2nsc(NC(=O)c3ccc(C)c(C)c3)n2)c1C,-72.1,
